SMILES strings stand for the structures. The source made the active and inactive calls. Unless noted, how the calls were made is not given here.

Experiment [1] is described as follows: compounds binding Alexa647 anti-His antibody – biochemical, small-molecule microarray, 635 nm fluorescence, artefact control for SMM control protein annotation, primary screen (AID 1128).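 Further: score merges feature fluorescence with signal-to-noise for each printed compound spot.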 The note with it: higher = more signal.
The test system of experiment [2] is Human papillomavirus type 1a E7 protein (residues 1-88). In words: HPV1a E7 small-molecule binders, primary screen, biochemical, small-molecule microarray, residues 1-88, 635 nm (AID 1129). The conditions noted are these: small-molecule microarray binding, fluorescence 635 nm; higher = more signal.
For experiment [3], the target named is Focal adhesion kinase 1 (Homo sapiens) (UniProt Q05397). The experiment is described as follows: PTK2 protein binding on printed compound slides – biochemical, small-molecule microarray, 635/667 nm fluorescence, BSA, DTT, primary screen (AID 1130).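 Further: composite of spot emission at 667 nm and signal to noise over triplicate slides.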 The conditions noted are these: 635 nm fluorescence, higher = more signal.
Focal adhesion kinase 1 (Homo sapiens), sequence (Q05397 whole entry, looked up): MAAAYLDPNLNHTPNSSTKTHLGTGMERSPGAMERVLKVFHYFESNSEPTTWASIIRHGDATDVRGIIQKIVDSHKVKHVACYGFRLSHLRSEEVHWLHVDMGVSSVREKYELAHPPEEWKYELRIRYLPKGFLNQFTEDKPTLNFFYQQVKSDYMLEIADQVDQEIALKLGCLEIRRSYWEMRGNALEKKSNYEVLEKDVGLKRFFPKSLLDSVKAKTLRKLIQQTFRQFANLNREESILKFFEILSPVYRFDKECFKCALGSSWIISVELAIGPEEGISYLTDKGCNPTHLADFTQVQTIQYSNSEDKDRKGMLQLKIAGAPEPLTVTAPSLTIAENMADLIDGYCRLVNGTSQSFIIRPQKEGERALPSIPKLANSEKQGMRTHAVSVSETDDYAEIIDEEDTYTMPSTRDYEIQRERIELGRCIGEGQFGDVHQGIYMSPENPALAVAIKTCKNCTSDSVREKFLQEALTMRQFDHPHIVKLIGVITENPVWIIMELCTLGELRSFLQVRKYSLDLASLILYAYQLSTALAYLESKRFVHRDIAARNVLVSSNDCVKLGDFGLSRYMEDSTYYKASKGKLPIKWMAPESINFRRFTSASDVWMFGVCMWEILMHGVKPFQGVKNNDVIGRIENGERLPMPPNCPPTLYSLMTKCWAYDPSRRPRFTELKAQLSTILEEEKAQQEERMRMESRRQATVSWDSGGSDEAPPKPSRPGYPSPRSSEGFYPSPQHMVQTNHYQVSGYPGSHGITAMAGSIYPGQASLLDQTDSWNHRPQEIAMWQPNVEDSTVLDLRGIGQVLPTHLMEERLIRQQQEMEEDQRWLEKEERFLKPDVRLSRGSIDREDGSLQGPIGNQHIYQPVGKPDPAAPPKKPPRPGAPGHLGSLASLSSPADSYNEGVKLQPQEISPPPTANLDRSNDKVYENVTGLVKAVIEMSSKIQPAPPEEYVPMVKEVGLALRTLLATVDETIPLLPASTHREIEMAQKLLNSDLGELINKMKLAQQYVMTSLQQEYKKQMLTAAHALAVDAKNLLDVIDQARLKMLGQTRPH
Experiment [4] deals with Fibrinogen (Alexa647-labelled). The experiment is described as follows: Alexa647-fibrinogen binding to printed small molecules – biochemical, small-molecule microarray, 635/667 nm fluorescence, artefact control for SMM control-protein annotation, profiling panel (AID 1131).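 Further: z-score merges 667 nm fluorescence with per-spot signal-to-noise over triplicate slides.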 The conditions noted are these: fibrinogen-A647 binding fluorescence, higher = more signal.
Experiment [5] concerns the target Follistatin (Homo sapiens) (UniProt P19883). The experiment is described as follows: FST protein binding to printed compounds – biochemical, small-molecule microarray, 635/667 nm fluorescence, primary screen (AID 1132). The conditions noted are these: 635 nm fluorescence, higher = more signal.
In experiment [6] the target is Fibroblast growth factor 2 (Homo sapiens) (UniProt P09038). In words: basic fibroblast growth factor binding to printed compounds – biochemical, small-molecule microarray, 635/667 nm fluorescence, primary screen (AID 1133). The note with it: FGF2, fluorescence 635/667, higher = more signal.
Fibroblast growth factor 2 (Homo sapiens), sequence (P09038 whole entry, looked up): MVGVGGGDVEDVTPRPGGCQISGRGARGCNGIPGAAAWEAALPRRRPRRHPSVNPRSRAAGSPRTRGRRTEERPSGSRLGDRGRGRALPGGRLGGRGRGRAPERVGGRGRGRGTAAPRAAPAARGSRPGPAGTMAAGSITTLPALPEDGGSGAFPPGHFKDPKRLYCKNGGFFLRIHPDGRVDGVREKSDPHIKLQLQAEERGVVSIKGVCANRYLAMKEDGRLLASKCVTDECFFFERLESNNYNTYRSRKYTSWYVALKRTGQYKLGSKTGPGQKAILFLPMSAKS
The nature of experiment [7]: JC-1 mitochondrial potential readout, lung cancer cells – cell-based, A549, JC-1 fluorescence, basal, 24 h, 100 nL, profiling panel (AID 1138).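 Further: A549 lung adenocarcinoma cells under basal conditions with no added stimulus; test concentration not given here.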 The note with it: higher = more signal.
The test system of the next experiment is Lefty1. The experiment is described as follows: Lefty1 protein binding to printed compounds – biochemical, small-molecule microarray, 635/667 nm fluorescence, primary screen (AID 1139). The conditions noted are these: fluorescence 635/667, higher = more signal.
Experiment [8] has as its system wheat germ agglutinin (Triticum aestivum), Alexa647-labelled. In words: Alexa647-WGA lectin binding to printed small molecules – biochemical, small-molecule microarray, 635/667 nm fluorescence, artefact control for SMM control-protein annotation, profiling panel (AID 1140).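 Further: score merges 667 nm feature emission with signal to noise over triplicate slides.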 The note with it: WGA-A647 binding, 635 nm fluorescence, higher = more signal.
Experiment [9] addresses Luciferin 4-monooxygenase (Photinus pyralis) (UniProt P08659). In words: inhibition of purified Photinus pyralis luciferase – biochemical, luminescence, purified enzyme, 2006 set, primary screen (AID 1141).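 Further: cell-free assay with purified firefly luciferase at 100 ng per well in PBS; test concentration not given here.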 The conditions noted are these: purified firefly luciferase, SteadyGlo luminescence, 30 min; higher = more signal, called active from +8 up or from −8 down.
The subject of experiment [10] is Wnt5a (protein binding on small-molecule microarray). The experiment is described as follows: small molecules binding Wnt5a protein – biophysical, small-molecule microarray, 635/667 nm fluorescence, primary screen (AID 1142).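 Further: fluorescence read at 667 nm with signal to noise per printed feature.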 The note with it: 635 nm fluorescence, higher = more signal.
Experiment [11] in a line: ATP-based viability of Huh7 replicon cells – cell-based, CellTiter-Glo luminescence, basal, 48 h, cytotoxicity control for HCV replication inhibitor project, primary screen (AID 1143).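 Further: Huh7 hepatoma cells carrying a hepatitis C replication reporter with no stimulus; test concentration not given here.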 The conditions noted are these: higher = more signal, called active from +8 up or from −8 down.
A short description of experiment [12]: Pseudomonas biofilm growth suppression – PAO1 strain, BacTiter-Glo luminescence, LB-PBS, primary screen (AID 1144). The note with it: P. aeruginosa PAO1 biofilm, 12 h, higher = more signal.
A short description of experiment [13]: basal CRE-LacZ reporter activity in PC12 – cell-based, unstimulated, primary screen (AID 1145). The note with it: no forskolin, luminescence, 4.5 h, higher = more signal, called active from +8 up or from −8 down.
Experiment [14] can be described thus: forskolin-driven CRE-LacZ activity in PC12 – cell-based, CRE-LacZ reporter, forskolin-stimulated, primary screen (AID 1146).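 Further: PC12 cells with 6xCRE LacZ reporter stimulated by forskolin 10 µM; beta-galactosidase reporter signal reflecting CREB driven transcription.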 The conditions noted are these: luminescence, 4.5 h, higher = more signal, called active from +8 up or from −8 down.
The target in experiment [15] is Streptavidin (Streptomyces avidinii) (UniProt P22629). In words: compounds binding control protein streptavidin – biophysical, small-molecule microarray, 635/667 nm fluorescence, artefact control for SMM compound annotation, primary screen (AID 1147).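 Further: signal reflects streptavidin binding to arrayed compounds as a control protein.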 The note with it: higher = more signal.
Streptavidin (Streptomyces avidinii), sequence (P22629 whole entry, looked up): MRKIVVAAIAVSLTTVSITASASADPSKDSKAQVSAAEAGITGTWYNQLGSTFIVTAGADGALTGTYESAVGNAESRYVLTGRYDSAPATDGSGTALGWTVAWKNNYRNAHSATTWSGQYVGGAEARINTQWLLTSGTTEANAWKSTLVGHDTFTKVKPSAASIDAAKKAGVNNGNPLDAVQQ
A short description of experiment [16]: probe aInhba binding on compound microarray – biochemical, small-molecule microarray, 635/667 nm fluorescence, primary screen (AID 1148).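 Further: score merges 667nm spot fluorescence with signal-to-noise for antibody binding to printed compounds.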 The conditions noted are these: higher = more signal.
Experiment [17] addresses Torsin-1A (Homo sapiens) (UniProt O14656). In words: TOR1A wild-type binding on microarray – cell lysate, small-molecule microarray, lysate, 635/667 nm, primary screen (AID 1149). The note with it: COS7 hTOR1A-WT lysate, 635 nm fluorescence, higher = more signal.
Experiment [18] has the same target. In words: torsin A mutant lysate binding on microarrays – cell lysate, small-molecule microarray, COS7 lysate, 635/667 nm fluorescence, primary screen (AID 1150).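 Further: score pools 667 nm emission and signal to noise measuring lysate protein binding.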 The note with it: COS7 hTOR1A mutant lysate, 635 nm fluorescence, higher = more signal.
Experiment [19] relates to Sonic hedgehog protein (Shh). The experiment is described as follows: Sonic hedgehog microarray binding compounds – biochemical, small-molecule microarray, 635/667 nm fluorescence, primary screen (AID 1151).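 Further: Shh protein binding to compounds spotted on small-molecule microarray slides; score combines spot fluorescence intensity with signal-to-noise across triplicate slides.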 The note with it: 635 nm fluorescence, higher = more signal.

Luciferin 4-monooxygenase (Photinus pyralis), sequence (P08659 whole entry, looked up): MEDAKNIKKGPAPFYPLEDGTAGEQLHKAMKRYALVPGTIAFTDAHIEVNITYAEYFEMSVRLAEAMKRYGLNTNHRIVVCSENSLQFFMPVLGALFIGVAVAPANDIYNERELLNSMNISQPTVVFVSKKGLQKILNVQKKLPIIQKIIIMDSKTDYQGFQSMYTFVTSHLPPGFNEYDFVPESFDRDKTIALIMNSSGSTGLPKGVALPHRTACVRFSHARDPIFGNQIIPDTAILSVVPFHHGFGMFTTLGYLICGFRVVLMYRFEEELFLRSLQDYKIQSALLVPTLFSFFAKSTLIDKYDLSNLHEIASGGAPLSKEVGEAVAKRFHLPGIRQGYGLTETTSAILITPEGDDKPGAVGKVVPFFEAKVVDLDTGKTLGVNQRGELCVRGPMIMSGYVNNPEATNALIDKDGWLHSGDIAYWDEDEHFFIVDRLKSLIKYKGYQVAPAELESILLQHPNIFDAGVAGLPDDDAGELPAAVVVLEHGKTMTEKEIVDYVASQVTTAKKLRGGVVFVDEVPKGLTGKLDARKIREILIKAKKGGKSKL
Torsin-1A (Homo sapiens), sequence (O14656 whole entry, looked up): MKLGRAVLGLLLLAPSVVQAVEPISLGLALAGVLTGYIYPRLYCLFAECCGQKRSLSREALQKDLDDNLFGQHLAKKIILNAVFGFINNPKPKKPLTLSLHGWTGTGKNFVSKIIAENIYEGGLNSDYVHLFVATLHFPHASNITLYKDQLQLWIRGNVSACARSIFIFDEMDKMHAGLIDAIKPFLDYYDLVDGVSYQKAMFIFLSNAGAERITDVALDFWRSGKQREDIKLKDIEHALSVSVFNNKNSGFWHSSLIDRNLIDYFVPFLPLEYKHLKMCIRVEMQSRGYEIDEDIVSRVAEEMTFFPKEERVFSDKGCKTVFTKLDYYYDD
Follistatin (Homo sapiens), sequence (P19883 whole entry, looked up): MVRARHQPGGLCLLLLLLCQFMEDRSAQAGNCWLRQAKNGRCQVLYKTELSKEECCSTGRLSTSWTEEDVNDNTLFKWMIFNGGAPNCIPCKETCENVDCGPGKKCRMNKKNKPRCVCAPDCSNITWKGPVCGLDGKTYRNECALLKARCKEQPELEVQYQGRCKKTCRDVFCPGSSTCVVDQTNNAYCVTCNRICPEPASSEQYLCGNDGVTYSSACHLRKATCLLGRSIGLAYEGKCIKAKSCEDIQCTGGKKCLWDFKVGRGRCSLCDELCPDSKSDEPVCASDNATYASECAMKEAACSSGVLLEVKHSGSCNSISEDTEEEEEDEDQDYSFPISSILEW

On to `CCOC(=O)C[C@H]1[C@H](OC(=O)c2ccc(-c3ccccc3)cc2)[C@@H](NC(=O)C2CCCCC2)c2cc(OCCCO)ccc2N1C(=O)c1ccccc1`, for which the composite z-score in experiment [1] is 0.0672; in experiment [2], 0.755; in experiment [3] it was 0.559; in experiment [4], 0.845; in experiment [5], 0.461; in [6], 0.406. Further, the composite z-score in the experiment with Lefty1 is 0.544; in experiment [8], 0.207; in experiment [10], 0.0722; in experiment [15], 0.947; in experiment [16], -0.133; with Torsin-1A (Homo sapiens) [17], -0.0488. For the same molecule, the composite z-score with Torsin-1A (Homo sapiens) [18] is 0.221; in experiment [19] it was 0.957. Further, the z-score in [7] was 0.0651; in experiment [9], 0.0421 (inactive); in experiment [11], -0.0788 (inactive); in [12], -0.376 (inactive); in experiment [13] it was -0.0247 (inactive); in experiment [14], 0.178 (inactive).
For the molecule `O=C1NC(=O)C2C1C=CC(C(O)c1ccc3c(c1)OCO3)N2Nc1ccccn1` (stereo not given), the composite z-score in experiment [1] is 0.942; in experiment [2], 0.256; in experiment [3], 0.0543; in [4], 0.646; in experiment [5], 1.32; in experiment [6] it was 0.133. The composite z-score in the experiment on Lefty1 was 0.146; in experiment [8], 1.01; in experiment [10], 0.141; in [15], 0.501; in experiment [16] it was -0.203; with Torsin-1A (Homo sapiens) [17], 0.546. The composite z-score was 0.05 in the experiment with Torsin-1A (Homo sapiens) [18] and 0.347 in experiment [19]. The z-score was 0.992 in [7]; -0.716 (inactive) in [9]; -0.259 (inactive) in [11]; -1.72 (inactive) in experiment [12]; 1.01 (inactive) in experiment [13]; 0.689 (inactive) in experiment [14].
In the case of `O=c1cccc(-c2cccc(Cl)c2)o1`, the composite z-score in experiment [1] was 0.417; in experiment [2] it was 1.11; in experiment [3], 0.682; in experiment [4], 0.2; in [5], -0.0992; in experiment [6] it was -0.332. Also, the composite z-score in the experiment on Lefty1 was -0.014; in experiment [8], 0.11; in [10], 0.0303; in experiment [15] it was 0.244; in experiment [16], 0.0047; with Torsin-1A (Homo sapiens) [17], 0.34. Moreover, the values for the composite z-score (in the experiment with Torsin-1A (Homo sapiens) [18]; in experiment [19]) were 0.617 and -0.215, respectively. Moreover, the z-score in experiment [7] was 0.0374; in experiment [9], 0.672 (inactive); in experiment [11], -1.07 (inactive); in [12], 0.96 (inactive); in experiment [13], 0.631 (inactive); in [14], -1.05 (inactive).
As to `O=C(CS)NCCCCCCNC(=O)[C@@H]1C[C@@H]2C(=O)N3CCC[C@H]3C(=O)N2[C@@H]1c1cccc(OCCO)c1`, the composite z-score in experiment [1] stood at 0.824; in experiment [2], 1.13; in experiment [3], 0.459; in experiment [4] it was 0.642; in experiment [5], 1.1; in [6], 1.59. The composite z-score with Lefty1 was 0.361; in experiment [8] it was 0.832; in [10], 0.939; in experiment [15] it was 0.283; in [16], -0.128; with Torsin-1A (Homo sapiens) [17] it was 1.19. Further, the composite z-score with Torsin-1A (Homo sapiens) [18] came to 1.34; in experiment [19] it was 1.7. The z-score in [7] was 0.503; in experiment [9] it was -0.681 (inactive); in experiment [11], -0.497 (inactive); in experiment [12], -1.05 (inactive); in experiment [13], -1.35 (inactive); in experiment [14], -1.07 (inactive).
Take `COCCOC(=O)N1C(=O)[C@@]2(c3cc(C#CC4=CCCCC4)ccc31)[C@H](c1ccccc1OCCO)N1[C@H](c3ccccc3)[C@H](c3ccccc3)OC(=O)[C@H]1[C@@H]2C(=O)N1CCc2cc(OC)c(OC)cc2C1`: the composite z-score in experiment [1] stood at 0.891; in experiment [2], 1.2; in experiment [3], 0.204; in experiment [4], 0.764; in experiment [5] it was 1.28; in experiment [6], 0.917. In addition, the composite z-score with Lefty1 was 0.555; in experiment [8], 0.441; in experiment [10], 0.316; in experiment [15] it was -0.0953; in experiment [16], -0.305; with Torsin-1A (Homo sapiens) [17] it was -0.148. The composite z-score is 0.536 with Torsin-1A (Homo sapiens) [18] and 1.79 in [19]. The z-score was -0.682 in experiment [7]; -1.97 (inactive) in experiment [9]; -1.93 (inactive) in [11]; -0.455 (inactive) in experiment [12]; 1.03 (inactive) in experiment [13]; 0.904 (inactive) in [14].
